Results published in PubChem BioAssay AID435030 (The Scripps Research Institute Molecular Screening Center, 2010).
Among all 330,000 compounds or so, about 940 (0.28%) were called active. Rule as the data show it: active = inhibition above about 12%; inactive = the rest. What follows is part of a selection rich in actives, with near analogues and random picks from the rest.

test: reduced growth of AddAB-expressing E. coli cells – absorbance, AddAB inhibitor project, primary screen (AID 435030);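 also: 0% = vehicle wells of infected cells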; conditions: E. coli expressing H. pylori AddAB, at 11.9 µM, hits give high values

SMILES	inhibition
C=CCNC(=O)c1cc(-c2ccccc2O)on1	96.1% (active)
O=C(CCNC(=O)c1ccccc1)NN=Cc1ccc(Br)o1	-1.39% (inactive)
O=C(Cc1ccccc1)NNC1CC(=O)N(c2ccc(Br)cc2)C1=O (stereo not given)	0.17% (inactive)
Cc1cc(OC(C)C(=O)Nc2ccc(S(=O)(=O)Nc3onc(C)c3C)cc2)cc(C)c1Cl (stereo not given)	-1.11% (inactive)
O=C(CSc1ccc(-c2ccco2)nn1)Nc1cccc(F)c1	1.52% (inactive)
Cc1ccc(NC(=O)CN(C)C(=O)COC(=O)C(C)(C)Oc2ccc(Cl)cc2)cc1	1.52% (inactive)
CC1=C(C(=O)OCc2ccccc2)C(c2ccco2)n2ncnc2N1 (stereo not given)	14.7% (active)
O=C(NCc1ccco1)c1ccc([N+](=O)[O-])cc1Cl	0% (inactive)
CCOC(=O)c1sc(/N=C/C2=C(O)CC(C)(C)CC2=O)c(C(=O)OCC)c1C	-0.77% (inactive)
C=C1c2cccc(OC)c2O[C@H](C(=O)OCC)[C@@H]1CCCCCC	-0.56% (inactive)
CCN1CCC2(CCN(Cc3cn[nH]c3-c3ccc(OC)c(F)c3)C2)C1 (stereo not given)	0.65% (inactive)
CCn1cc(C(=O)NCCC(=O)NCCO)c(=O)c2cc3c(cc21)OCO3	-2.55% (inactive)
COc1ccc(C(=O)c2c(C)c(CCC#N)n3ccccc23)c(OC)c1	4.64% (inactive)
CCOC(=O)c1ccc(NC(=O)Cc2cccs2)cc1	3.49% (inactive)
CNC(C)C#Cc1ccc2sc3cc(OC)c(OC)cc3c(=O)c2c1 (stereo not given)	3.07% (inactive)
Cc1cc([N+](=O)[O-])nn1CC(=O)Nc1ccc(Cc2ccncc2)cc1	-1.17% (inactive)
NC(=O)NCCCC(=O)O	4.03% (inactive)
Cc1ccccc1OCC(=O)NNC(=O)c1cc(S(=O)(=O)N(C)C)ccc1N1CCCC1	-1.04% (inactive)
Cc1onc(NC(=O)c2ccc([N+](=O)[O-])o2)c1Br	9.34% (inactive)
CC(=O)NC(=S)Nc1ccc(NC(=S)NC(=O)c2ccc([N+](=O)[O-])cc2)cc1	-0.43% (inactive)
CCOc1cccc(/C=N/NC(=S)NCCN2CCOCC2)c1O	-0.42% (inactive)
CC(C)(C)NC(=O)COC(=O)c1cc(Cl)ccc1[N+](=O)[O-]	57.9% (active)
CC(=O)Nc1ccc(NC(=O)CC2CCCC2)cc1	3.59% (inactive)
COc1ccc(CNC(=O)C[C@H]2C[C@H](C(=O)N3CCOCC3)[C@@]3(C)c4[nH]c5cc(CCC(=O)N(C)C)ccc5c4CCN3C2=O)cc1OC	-1.37% (inactive)
Cc1cccc(NC(=O)c2ccc([N+](=O)[O-])o2)c1	38.2% (active)
